Among all 1,500 compounds or so, about 100 (6.7%) were called active. Entries that show only a call come without a potency. Not shown: some 7% with an inconclusive outcome. Calls follow the shape of the dose curve; as a rule, active = well fitted inhibition curve with a large enough effect; inconclusive = small, poorly fitted or top-dose-only effect, or effect the other way; inactive = flat fitted curve, though single readings scatter. For the sample, actives were picked, then their nearest neighbours and some compounds at random.
Potency is read from the fitted curve at half-maximal effect.

Runt-related transcription factor 1 (Homo sapiens) + Core-binding factor subunit beta (Homo sapiens), sequence (Q01196 whole entry, looked up): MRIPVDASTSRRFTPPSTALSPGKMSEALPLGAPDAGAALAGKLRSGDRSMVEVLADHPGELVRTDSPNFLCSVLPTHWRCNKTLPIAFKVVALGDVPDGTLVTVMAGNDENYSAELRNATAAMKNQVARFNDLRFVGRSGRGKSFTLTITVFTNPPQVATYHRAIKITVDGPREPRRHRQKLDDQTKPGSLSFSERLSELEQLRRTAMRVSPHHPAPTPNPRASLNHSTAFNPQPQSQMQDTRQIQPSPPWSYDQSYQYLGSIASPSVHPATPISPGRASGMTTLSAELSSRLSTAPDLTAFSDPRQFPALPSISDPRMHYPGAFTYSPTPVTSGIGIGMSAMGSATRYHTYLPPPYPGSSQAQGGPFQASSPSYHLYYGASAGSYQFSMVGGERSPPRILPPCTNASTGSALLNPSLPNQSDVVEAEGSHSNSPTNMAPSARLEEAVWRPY
Runt-related transcription factor 1 (Homo sapiens) + Core-binding factor subunit beta (Homo sapiens), sequence (Q13951 whole entry, looked up): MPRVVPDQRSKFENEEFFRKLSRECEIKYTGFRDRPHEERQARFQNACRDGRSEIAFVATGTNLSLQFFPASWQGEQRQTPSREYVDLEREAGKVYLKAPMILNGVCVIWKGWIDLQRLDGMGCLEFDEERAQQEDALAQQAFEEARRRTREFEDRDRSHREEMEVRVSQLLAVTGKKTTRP

The test has as its target Runt-related transcription factor 1 (Homo sapiens) + Core-binding factor subunit beta (Homo sapiens) (UniProt Q01196+Q13951). As to the kind of experiment: qHTS Assay for Compounds Blocking the Interaction Between CBF-beta and RUNX1 for the Treatment of Acute Myeloid Leukemia: Hit Validation. Also: nearly all actives have a fitted effect of over 60% in size. The settings on record: AlphaScreen CBFb-His/RUNX1-biotin binding; series mostly up to 59.8 µM. From the text: NIH Chemical Genomics Center [NCGC]
NIH Molecular Libraries Probe Production centers Network [MLPCN]
Assay Submitter (PI): Paul Liu
Core Binding Factor (CBF) abnormalities are associated with 20-25% of all acute myeloid leukemias (AML), of which 5-10% are further sub classified as acute myelomonocytic leukemia with eosinophilia, also known as M4Eo in the FAB classification scheme. This subtype of leukemia is usually associated with chromosome 16 inversion (p13:q22). Chromosome 16 inversion results in formation of the fusion oncogene CBFB-MYH11, which encodes the fusion protein CBF-beta-SMMHC.
It has been hypothesized that the interference of CBF-beta and RUNX1 binding could have therapeutic implications for patients with CBF mediated leukemias. We developed a CBF-beta and RUNX1 binding assay in AlphaScreenTM format and optimized it for high throughput screening to search for inhibitors. The goal of this project is to screen MLPCN's compound collection (MLSMR) for identifying the inhibitors of the interaction between CBF-beta and RUNX1 proteins as research probes. If these probes work well in the animal models, the ultimate goal of this project is to development a new drug treatment for this disease.
This assay can not be used to assess how apparent inhibitors interfere with protein binding, and whether inhibitors specifically bind to either protein. Disruption of this protein-protein interaction, through any mechanism, is the intended target activity.
The present data set was run to confirm the activity of hits from the primary screen.
NCGC Assay Protocol Summary:
Step, Parameter, Description
(1) Reagent, 3 uL CBFb-His/RUNX1-biotin mix incubated together for 20 minutes at room temperature (30 nM each)
(2) Compound or control, 23 nL compound stock solution
(3) Incubation, 15 minutes at Room temperature
(4) Reagent, 1 uL 50 ng each of beads (Nickel beads and streptavidin beads)
(5) Incubation, 90 minutes at Room temperature
(6) Detection, Excitation=365 nm Emission=440 nm, Envision reader in AlphaScreenTM mode
Keywords: MLSMR, MLPCN, NIH Roadmap, qHTS, NCGC, Core binding factor, CBF, CBF-beta, Acute myeloid leukemia
Take `CCN(CC)c1ccc(/C=N/NC(=O)c2ccco2)c(O)c1`: the Potency was 31.6 µM (active). In the case of `O=[N+]([O-])c1ccc2c(c1)S(=O)c1ccccc1-2` (stereo unspecified) it was “inactive”; in that of `Cc1ccc(Cl)cc1NC(=S)NN`, “inactive”; in that of `CC(=O)c1c(C)nc(Nc2nc3ccccc3s2)nc1C`, “inactive”. The result for `CC1CC(=O)Nc2ccccc2N1S(=O)(=O)c1ccc(Cl)cc1` (stereo unspecified) reads “inactive”. Consider `CCCCCCC(=O)N(O)C1CC(=O)N(c2ccc(F)cc2)C1=O` (stereo unspecified), for which the Potency result was “inactive”. On to `CCOc1ccc(OCc2ccc(C(=O)NN)o2)cc1`, for which the Potency result was “inactive”. The result for `CN(CC(O)CN1CCOCC1)S(=O)(=O)O` (stereo unspecified) reads “inactive”; that for `Cc1nn(C)cc1/C=N/NC(=O)c1ccco1`, “inactive”; that for `CCN(CC)C(=S)SSC(=S)N(CC)CC`, 0.794 µM (active). Regarding `Cc1ccc(C(=O)CSc2nnc(-c3snnc3C)n2C2CC2)cc1`, the Potency entry was “inactive”. `CC(C)c1nc(C#N)c(NN)o1`: the Potency entry is “inactive”.

With `COc1ccccc1NC(=S)NC1CCCCCCCCCCC1`, the Potency entry was “inactive”.

As for `CN(C)NC(=S)NC1CCS(=O)(=O)C1` (stereo unspecified), the Potency entry was “inactive”.

As for `CC1=[N+](C)N(c2ccccc2)C(=O)C1N=C/C=C/c1ccccc1` (stereo unspecified), the Potency entry was “inactive”. In the case of `O=C(O)C1=CC(=C(c2ccc(O)c(C(=O)O)c2)c2ccc(O)c(C(=O)O)c2)C=CC1=O` it was 1.78 µM (active); in that of `O=C(c1ccccc1)c1ccc2c(c1)OCCCO2`, “inactive”; in that of `Cc1ccc(/C=N/n2c(-c3ccncc3)n[nH]c2=S)s1`, “inactive”. Turning to `COC(=O)[C@H](CC(C)C)NC(=O)NCCC1=CCCCC1`, the Potency entry was “inactive”. `Cc1cccc(-c2n[nH]c(=S)n2/N=C/c2cccs2)c1`: the Potency result is “inactive”. Consider `CCOC(=O)c1nn(-c2ccc([N+](=O)[O-])cc2)cc1O`, for which the Potency entry is “inactive”. For the molecule `Oc1ccc(/C=N/NC(=S)Nc2cccnc2)c(O)c1`, the Potency is 1.58 µM (active). The result for `Cc1ccc(C[n+]2cc(-c3ccc(Cl)cc3)n3c2CCC3)cc1` reads “inactive”; that for `CCO/C=C1\SC(=S)N(c2ccc(Cl)cc2)C1=O`, “inactive”; that for `COc1ccc(C2=NOC(CNC(=O)c3ccccc3Br)C2)c(OC)c1` (stereo unspecified), “inactive”. As for `O=C(NNC(=S)NC1CC2C=CC1C2)c1ccncc1` (stereo unspecified), the Potency result was “inactive”.

`Cc1c2c(c(O)c3c(O)cccc13)C(=O)O[C@H]2C1C(N(C)C)C(O)=C(C(N)=O)C(=O)[C@H]1O` (stereo partly specified): the Potency was 0.631 µM (active).

Turning to `CCOP(=O)(c1ccc(N(C)C)cc1)C(O)c1cccnc1` (stereo unspecified), the Potency result was “inactive”. Turning to `O=C(N/N=C/c1ccco1)c1cc(C2CC2)[nH]n1`, the Potency result is “inactive”. In the case of `Cc1cc(N2CCOCC2)n2ncc(-c3ccc(Cl)cc3)c2n1`, the Potency result is “inactive”. In the case of `Cc1onc(-c2c(Cl)cccc2Cl)c1C(=O)Nc1nc(C(C)(C)C)cs1` it was “inactive”; in that of `c1ccc(-c2nnc(N3CCN(c4ccccc4)CC3)nc2-c2ccccc2)cc1`, “inactive”; in that of `O=C(NC(=S)NNC(=O)c1ccccc1O)c1ccco1`, 1.26 µM (active).

As to `Cc1cccc(C)c1NC(=S)N1CCOCC1`, the Potency result was “inactive”. As for `CCCOc1ccc(-c2nc(-c3ccc([N+](=O)[O-])cc3)cs2)cc1`, the Potency entry is “inactive”. In the case of `O=C(N/N=C/c1ccccc1[N+](=O)[O-])c1cnccn1` it was “inactive”; in that of `CCOC(=O)N1CCc2c(sc3nc[nH]c(=O)c23)C1`, “inactive”. `Cc1cc([N+](=O)[O-])nn1CC(=O)N/N=C/c1ccccc1F`: the Potency entry is “inactive”. `CCc1c(C#N)sc(C(N)=O)c1CC`: the Potency result is “inactive”. On to `Cc1cc(NC(=O)Nc2cc(Cl)ccc2C)no1`, for which the Potency result is “inactive”.

As for `Cc1cccnc1NC(=O)c1csnn1`, the Potency result is “inactive”. As for `COc1cccc2c1NC(C(=O)O)C1CC=CC21` (stereo unspecified), the Potency is 14.1 µM (active). For `COc1ccc(CCNC(=S)NCCc2ccc(OC)c(OC)c2)cc1OC`, the Potency result was “inactive”. Regarding `Cc1cc(C)n2nc(N)c(N=Nc3ccccc3)c2n1`, the Potency entry is “inactive”. As for `CCNC(=O)NC(=O)c1csc([N+](=O)[O-])c1`, the Potency entry is “inactive”.

As to `COCCCN1CCN(C2Cc3ccccc3Sc3ccc(Cl)cc32)CC1` (stereo unspecified), the Potency is 12.2 µM (active). Consider `Cc1cc2nc3ccc(=[N+](C)C)cc-3sc2cc1N`, for which the Potency was 6.31 µM (active). Regarding `CC(=O)Nc1ccc(S(=O)(=O)Nc2ccc(C(=O)NCC(=O)O)cc2)cc1`, the Potency entry was “inactive”. For `CC(C)(C)OC(=O)N[C@@H](Cc1ccccc1)c1nnc(SCC(N)=O)o1`, the Potency entry was “inactive”. On to `CCCC(=O)NC(c1cccs1)c1cc([N+](=O)[O-])c2cccnc2c1O` (stereo unspecified), for which the Potency was 3.98 µM (active). Regarding `CC(C)(C)c1csc(Sc2ccc([N+](=O)[O-])cn2)n1`, the Potency result was “inactive”.

Take `Nc1nc(-c2ccccc2)c(N=Nc2cccc3ccccc23)s1`: the Potency was 1.94 µM (active). Take `COc1cc(/C=N/n2c(-c3ccccc3)n[nH]c2=S)cc(OC)c1O`: the Potency result is “inactive”. `Clc1ccc(Nc2ccc(Cl)nn2)cc1`: the Potency entry is “inactive”.

On to `OCc1ncc(-c2ccccc2)s1`, for which the Potency result is “inactive”. For the molecule `O=c1[nH]nc(N2CCOCC2)c(=O)[nH]1`, the Potency result is “inactive”.

The values are drawn from PubChem BioAssay AID504374 (National Center for Advancing Translational Sciences (NCATS), 2011).
